# Source: PubChem BioAssay (Tox21)
# Inconclusive results are not listed. Activity calls are given as the source filed them. The call rests on the fitted dose curve.
# Assay: Nuclear factor erythroid 2-related factor 2/antioxidant responsive element (Nrf2/ARE) small molecule agonists: luciferase reporter gene qHTS assay in human keratinocytes (AID 1919969); further: nearly all actives have a fitted effect of over 35% in size
# Conditions: KeratinoSens HaCaT ARE-luciferase, luminescence, 24 h; series mostly up to 92.4 µM; activity, positive = activation: at the top concentration
# Text: National Center for Advancing Translational Sciences [NCATS]
# Division of Preclinical Innovation [DPI]
# U.S. Environmental Protection Agency [EPA]
# National Institutes of Environmental Health Sciences [NIEHS]
# National Toxicology Program [NTP]
# U.S. Food and Drug Administration [FDA]
# Oxidative stress has been implicated in the pathogenesis of a variety of diseases ranging from cancer to neurodegeneration. The antioxidant response element (ARE) signaling pathway plays an important role in the amelioration of oxidative stress. The KeratinoSens (Givaudan, Switzerland) is an in vitro test method which quantifies luciferase induction as a measure of activation of Keap1-Nrf2-antioxidationt/electrophile response element (ARE) dependant pathway in HaCaT human keratinocytes stably transfected with a selectable plasmid. The KeratinoSens assay is a cell-based assay with a reporter cell line to detect potential skin sensitizers by their ability to induce the Nrf2/ARE-response. The activation of the report gene under culture conditions can be detected by ONE-Glo Luciferase Assay System (Promega, Madison, WI). This cell line has been used to screen the Tox21 10K compound library to identify agonists that induce oxidative stress. The cytotoxicity of the Tox21 compound library against the KS-ARE cell line was tested in parallel by measuring the cell viability using CellTiter- Fluor assay system (Promega, Madison, WI) in the same wells.
# HaCaT derived cell line KeratinoSens were dispensed at 1,500 cells/5uL/well in 1536-well white wall/solid bottom plates using a Multidrop Combi (ThermoFisher Scientific, Waltham, MA) dispenser. After the assay plates were incubated at 37 C/5% CO2 for 5 h, 23 nL of compounds dissolved in DMSO, positive controls or DMSO only was transferred to the assay plate by a pintool workstation (Kalypsys, San Diego, CA). The plates were incubated at 37 C/5% CO2 for 23 h, followed by addition of 1uL/well of CellTiter-Fluor reagent into the assay plates using a Flying Reagent Dispenser (Aurora Discovery, San Diego, CA) for cell viability readout that measures cytotoxicity. After 1 h incubation at 37 C/5% CO2 the fluorescence intensity was measured using a ViewLux (PerkinElmer, Shelton, CT) plate reader. Then 4uL/well of One-Glo were added using a Flying Reagent Dispenser. After the plates were incubated at room temperature for 30 min, the luminescence intensity in the assay plates was measured using ViewLux plate reader.
# On the % scale 0 is the no-effect control and ±100 the full control effect; potency means the concentration at half of the fitted maximal effect.
Compound,"activity, positive = activation",Potency
Cc1ccc(S(=O)(=O)N[C@@H](CCCCN)C(=O)CCl)cc1,16.8% [at 42.5 µM] (inactive),
CCCCOC(C)=O,-0.801% (inactive),
Oc1ccc2ccc3cccc4ccc1c2c34,,61.1 µM (active)
COc1ncc(F)c2nc(S(=O)(=O)Nc3c(F)cccc3F)nn12,3.8% [at 42.5 µM] (inactive),
O=C(O)c1cc[c]([Hg][Cl])cc1,,21.7 µM (active)
O=[N+]([O-])c1ccc(F)c([N+](=O)[O-])c1,6.04% (inactive),
CC(Oc1cccc(Cl)c1)C(=O)O (stereo not given),-3.21% (inactive),
Clc1cc(Cl)c(Cl)c(Cl)c1,6.26% (inactive),
O=C(N[C@@H]1N=C(c2ccccc2F)c2cccc3c2N(CC3)C1=O)c1cc2ccccc2[nH]1,-7.43% [at 42.5 µM] (inactive),
COC(=O)C(C)Oc1ccc(Oc2ccc(Cl)cc2Cl)cc1 (stereo not given),-8.04% (inactive),
CCOc1cc(Oc2ccc(C(F)(F)F)cc2Cl)ccc1[N+](=O)[O-],,inactive
CO/N=C(\C(=O)OC)c1ccccc1CO/N=C(\C)c1cccc(C(F)(F)F)c1,-12% (inactive),
CCOC(=O)COc1ccc(Cl)cc1Cl,2.51% (inactive),
CC1COC(Cn2cncn2)(c2ccc(Oc3ccc(Cl)cc3)cc2Cl)O1 (stereo not given),-22.9% (inactive),
CC[C@H]1C[C@@H]2C[C@H]3c4[nH]c5ccc(OC)cc5c4CCN(C2)[C@@H]13,,67.4 µM (active)
COC(=O)C1(O)c2ccccc2-c2ccccc21,0.676% (inactive),
Cc1cc(C)c(C(=O)P(=O)(c2ccccc2)c2ccccc2)c(C)c1,-37.2% (inactive),
CC(C)c1c(CN(C)C(C)Cc2ccccc2)n(C)n(-c2ccccc2)c1=O (stereo not given),0.718% [at 42.5 µM] (inactive),
CC(C)CC(N(C)C)C1(c2ccc(Cl)cc2)CCC1 (stereo not given),7.16% [at 42.5 µM] (inactive),
CCC(C(N)=O)N1CCCC1=O (stereo not given),0.239% [at 42.5 µM] (inactive),

Compound,"activity, positive = activation",Potency
CC(Cl)(Cl)Cl,0.269% (inactive),
CCOP(=S)(OCC)Oc1nc(Cl)n(C(C)C)n1,17.9% (inactive),
COP(=S)(OC)Oc1ccc([N+](=O)[O-])cc1Cl,19.3% (inactive),
CCN(CC)C(=O)N[C@@H]1C=C2c3cccc4[nH]cc(c34)C[C@@H]2N(C)C1,6.3% [at 42.5 µM] (inactive),
CC(Cl)(Cl)[N+](=O)[O-],-10.2% (inactive),
Brc1ccccc1,-0.926% (inactive),
COc1cccc([C@@]2(O)CCCC[C@@H]2CN(C)C)c1,0.888% [at 42.5 µM] (inactive),
CCC#N,-8.99% (inactive),
CN1C(=O)COc2c(C(=O)NC3CN4CCC3CC4)cc(Cl)cc21 (stereo not given),-8.72% [at 42.5 µM] (inactive),
CCC(OC(C)=O)C(CC(C)NC)(c1ccccc1)c1ccccc1 (stereo not given),-43.3% (inactive),
N#CCc1ccc(Cl)cc1,-2.97% (inactive),
CC(Oc1cc(Cl)c(Cl)cc1Cl)C(=O)O (stereo not given),0.908% (inactive),
CN(C)c1ccc(N=Nc2ccccc2)cc1,,3.07 µM (active)
Nc1ccccc1-c1ccccc1,5.04% (inactive),
CNN,-2.48% (inactive),
O=CC(Br)(Br)Br,,3.05 µM (active)
CCN(CC)C(C)C(=O)c1ccccc1 (stereo not given),-4.81% [at 42.5 µM] (inactive),
C=CCC1=C(C)C(OC(=O)C2C(C=C(C)C)C2(C)C)CC1=O (stereo not given),,23 µM (active)
c1cc2ccc3cccc4ccc(c1)c2c34,-10.4% (inactive),
COc1ccc2c(c1OC)CN1CCc3cc4c(cc3C1C2)OCO4 (stereo not given),0.289% [at 42.5 µM] (inactive),
